Experimental data from PubChem BioAssay (Tox21).
Inconclusive results are not listed. Calls of active or inactive are those of the source. Unless noted, calls follow the shape of the dose curve; as a rule, active = well fitted curve in the direction sought with a large enough effect in the repeat runs; inconclusive = weak or mixed curves; inactive = no such curve, though single readings can be large; an effect the other way counts as inactive or inconclusive.

What was measured:
[1] = qHTS assay to identify small molecule antagonists of the retinoid-related orphan receptor gamma (ROR-gamma) signaling pathway - cell viability counter screen (AID 1159520); also: nearly all actives have a fitted effect of over 50% in size; also: potency is read from the fitted curve at half-maximal effect
Procedure, shortened: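 Tet-on ROR gamma CHO cells were given compounds for 2 hr, then doxycycline hyclate at 1 uM final, and incubated 16 hr at 37 C. Viability was measured as ATP content by CellTiter-Glo luminescence.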

[2] = qHTS assay to identify small molecule agonists of the AP-1 signaling pathway - cell viability counter screen (AID 1159525; calls by dose curve; also: nearly all actives have a fitted effect of over 55% in size)
Procedure, shortened: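 Same-well cytotoxicity counter screen of the Tox21 10K library in ME-180 cells. The readout is ATP-dependent luminescence after 5 h compound treatment. Data are normalised to DMSO and tetra n-octyl ammonium bromide controls.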

[3] = qHTS assay to identify small molecule agonists of the AP-1 signaling pathway (AID 1159526; calls by dose curve; also: potency is read from the fitted curve at half-maximal effect)
[4] = biological target: Retinoic acid receptor RXR-alpha (Homo sapiens) (UniProt P19793); test: qHTS assay to identify small molecule agonists of the RXR signaling pathway (AID 1159527; calls by dose curve; also: nearly all actives have a fitted effect of over 35% in size)
Sequence of Retinoic acid receptor RXR-alpha (Homo sapiens) (P19793 whole entry, looked up): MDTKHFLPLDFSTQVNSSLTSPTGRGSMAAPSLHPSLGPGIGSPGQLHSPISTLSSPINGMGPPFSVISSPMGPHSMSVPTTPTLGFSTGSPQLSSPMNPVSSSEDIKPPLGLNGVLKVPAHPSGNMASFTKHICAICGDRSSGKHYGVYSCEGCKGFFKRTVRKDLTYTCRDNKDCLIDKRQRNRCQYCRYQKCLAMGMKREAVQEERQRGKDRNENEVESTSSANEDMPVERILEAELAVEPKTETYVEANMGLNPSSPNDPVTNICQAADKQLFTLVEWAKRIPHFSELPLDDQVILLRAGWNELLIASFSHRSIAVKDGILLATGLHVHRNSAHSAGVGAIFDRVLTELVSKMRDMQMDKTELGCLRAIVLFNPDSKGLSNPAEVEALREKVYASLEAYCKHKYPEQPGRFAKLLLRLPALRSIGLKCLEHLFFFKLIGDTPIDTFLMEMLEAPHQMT
Procedure, shortened: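 Agonist mode; 9-cis retinoic acid positive control. HEK 293T UAS-bla reporter cells, 2% charcoal-stripped FBS, 16 hr compound exposure at 37 C/5% CO2. LiveBLAzer B/G FRET substrate 2 hr RT; ex 405, em 460/530 nm.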

[5] = qHTS assay to identify small molecule agonists of the RXR signaling pathway - cell viability counter screen (AID 1159529); also: nearly all actives have a fitted effect of over 50% in size; also: potency is read from the fitted curve at half-maximal effect
Procedure, shortened: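 Luminescence from CellTiter-Glo (30 min, RT) measured viability in the same wells as the beta-lactamase reporter readout. Cells: GeneBLAzer RXR-alpha HEK 293T, 2% charcoal-stripped FBS. Compound exposure 16 hr, 37 C.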

[6] = qHTS assay to identify small molecule antagonists of the retinoid acid receptor (RAR) signaling pathway - cell viability counter screen (AID 1159551); also: nearly all actives have a fitted effect of over 35% in size
Procedure, shortened: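 Viability of C3RL4 cells is quantified from ATP by luminescence after 6 h treatment at 37 C with compounds and 1 uM retinol.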

[7] = qHTS assay to identify small molecule antagonists of the retinoic acid receptor (RAR) signaling pathway (AID 1159552; also: nearly all actives have a fitted effect of over 50% in size; also: potency is read from the fitted curve at half-maximal effect)
Procedure, shortened: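 Luminescence from a RARE luciferase reporter in C3RL4 cells served as read-out. Cells received compounds together with 1 uM final retinol and incubated 6 hr at 37 C before detection reagent was added for 30 min at room temperature.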

[8] = qHTS assay to identify small molecule antagonists of the farnesoid-X-receptor (FXR) signaling pathway - cell viability counter screen (AID 743221; active = well fitted cell-killing curve with a large enough effect in the repeat runs, not every such curve was filed as active; also: nearly all actives have a fitted effect of over 50% in size; also: potency is read from the fitted curve at half-maximal effect)
Procedure, shortened: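 HEK 293T FXR-bla cells, 5 h pre-incubation; compound + CDCA 50 uM final, 16 h, 37 C; beta-lactamase FRET read first, then CellTiter-Glo luminescence, 30 min RT.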

[9] = qHTS assay to identify small molecule agonists of the vitamin D receptor (VDR) signaling pathway - cell viability counter screen (AID 743224); also: nearly all actives have a fitted effect of over 50% in size; also: potency is read from the fitted curve at half-maximal effect
Procedure, shortened: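 In parallel with the bla FRET readout, cytotoxicity toward VDR-bla cells after 16 h compound exposure was assessed by CellTiter-Glo, with luminescence recorded after a 30 min room-temperature incubation.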

[10] = qHTS assay to identify small molecule antagonists of the vitamin D receptor (VDR) signaling pathway - cell viability counter screen (AID 743225); also: nearly all actives have a fitted effect of over 50% in size; also: potency is read from the fitted curve at half-maximal effect
Procedure, shortened: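 Viability counter screen run in the same wells as the beta-lactamase reporter assay: HEK 293T VDR-UAS-bla cells, 16 h compound exposure at 37C with 3 nM (final) 1-alpha,25-dihydroxyvitamin D3. CellTiter-Glo luminescence, 30 min, room temperature.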

[11] = qHTS assay to identify small molecule agonists of the retinoic acid receptor (RAR) signaling pathway (AID 1159553); also: potency is read from the fitted curve at half-maximal effect
Procedure, shortened: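 Compounds dissolved in DMSO were pinned onto C3RL4 cells seeded the previous day, and plates were held 6 hr at 37 C. RARE-driven luciferase output was then read by luminescence.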

[12] = qHTS assay to identify small molecule agonists of the peroxisome proliferator-activated receptor delta (PPARd) signaling pathway - cell viability counter screen (AID 743211); also: nearly all actives have a fitted effect of over 55% in size; also: potency is read from the fitted curve at half-maximal effect
Procedure, shortened: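 Read-out: CellTiter-Glo luminescence, 30 min RT, measured in the same wells as the beta-lactamase reporter. Cells: GeneBLAzer PPAR delta UAS-bla HEK293H, 3000 cells/well, compound exposure 17 h at 37C.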

[13] = qHTS assay to identify small molecule antagonists of the peroxisome proliferator-activated receptor delta (PPARd) signaling pathway - cell viability counter screen (AID 743213); also: nearly all actives have a fitted effect of over 50% in size; also: potency is read from the fitted curve at half-maximal effect
Procedure, shortened: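 Same-well viability: cells pre-incubated 5 h, dosed with compound plus 300 nM L165041, kept 17 h at 37 C, FRET substrate 2 h RT, then CellTiter-Glo 30 min RT and luminescence.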

[14] = biological target: Peroxisome proliferator-activated receptor delta (Homo sapiens) (UniProt Q03181); test: qHTS assay to identify small molecule antagonists of the peroxisome proliferator-activated receptor delta (PPARd) signaling pathway (AID 743215; active = well fitted inhibition curve with a large enough effect in the signal ratio in the repeat runs, not every such curve was filed as active; the % refers to the signal ratio;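 also: cells stimulated with agonist L165041 at 300 nM final during compound exposure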; also: potency is read from the fitted curve at half-maximal effect)
Sequence of Peroxisome proliferator-activated receptor delta (Homo sapiens) (Q03181 whole entry, looked up): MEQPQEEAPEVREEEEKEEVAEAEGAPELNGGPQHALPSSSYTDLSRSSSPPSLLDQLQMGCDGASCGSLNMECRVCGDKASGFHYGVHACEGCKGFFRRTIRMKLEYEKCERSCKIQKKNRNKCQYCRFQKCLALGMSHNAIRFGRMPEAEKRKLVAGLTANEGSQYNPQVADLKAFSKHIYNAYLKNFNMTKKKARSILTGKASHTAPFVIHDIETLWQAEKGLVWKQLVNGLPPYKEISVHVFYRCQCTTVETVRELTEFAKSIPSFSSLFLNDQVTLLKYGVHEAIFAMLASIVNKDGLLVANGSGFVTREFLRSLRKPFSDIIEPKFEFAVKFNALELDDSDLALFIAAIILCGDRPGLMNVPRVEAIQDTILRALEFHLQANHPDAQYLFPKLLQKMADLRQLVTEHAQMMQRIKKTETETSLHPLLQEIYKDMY
Procedure, shortened: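 Fluorescence from cleaved LiveBLAzer B/G FRET substrate (2 h, room temperature) reports PPARd-driven beta-lactamase in HEK293H UAS-bla cells. Cells had been treated 17 h at 37 C with compound plus 300 nM final L165041.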

[15] = qHTS assay to identify small molecule agonists of the farnesoid-X-receptor (FXR) signaling pathway - cell viability counter screen (AID 743218); also: nearly all actives have a fitted effect of over 45% in size; also: potency is read from the fitted curve at half-maximal effect
Procedure, shortened: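 Readout: CellTiter-Glo luminescence, 30 min RT, multiplexed after the FXR-bla FRET reading. HEK 293T FXR-UAS-bla cells received compound 5 h post-plating and were incubated 16 h at 37 C.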

[16] = biological target: Bile acid receptor (Homo sapiens) (UniProt Q96RI1); test: qHTS assay to identify small molecule agonists of the farnesoid-X-receptor (FXR) signaling pathway (AID 743220; active = well fitted activation curve with a large enough effect in the signal ratio in the repeat runs, not every such curve was filed as active; the % refers to the signal ratio)
Sequence of Bile acid receptor (Homo sapiens) (Q96RI1 whole entry, looked up): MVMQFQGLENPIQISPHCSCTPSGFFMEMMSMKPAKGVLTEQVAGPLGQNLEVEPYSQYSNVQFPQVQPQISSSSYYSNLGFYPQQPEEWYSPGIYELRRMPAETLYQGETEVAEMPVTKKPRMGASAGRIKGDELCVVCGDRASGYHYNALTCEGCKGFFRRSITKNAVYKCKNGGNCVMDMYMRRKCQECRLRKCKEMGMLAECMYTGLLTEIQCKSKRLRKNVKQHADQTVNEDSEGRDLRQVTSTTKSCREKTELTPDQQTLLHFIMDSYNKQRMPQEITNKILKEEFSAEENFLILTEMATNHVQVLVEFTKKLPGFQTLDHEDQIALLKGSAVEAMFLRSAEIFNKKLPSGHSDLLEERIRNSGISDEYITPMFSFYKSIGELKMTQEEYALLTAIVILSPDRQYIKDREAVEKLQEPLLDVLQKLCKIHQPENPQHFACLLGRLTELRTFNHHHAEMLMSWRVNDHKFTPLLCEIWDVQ
Procedure, shortened: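 FXR-UAS-bla HEK 293T cells carrying a UAS-driven beta-lactamase reporter were plated for 5 h at 37C/5% CO2, then exposed to DMSO-dissolved Tox21 10K compounds for 16 h at 37C. A LiveBLAzer B/G FRET substrate was loaded for 2 h at room temperature before fluorescence reading.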

[17] = biological target: Nuclear receptor ROR-gamma (Homo sapiens) (UniProt P51449); test: qHTS assay to identify small molecule antagonists of the retinoid-related orphan receptor gamma (ROR-gamma) signaling pathway (AID 1159521; also: nearly all actives have a fitted effect of over 50% in size; also: potency is read from the fitted curve at half-maximal effect)
Procedure, shortened: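 Luminescence readout (ONE-Glo, 30 min RT) after 16 h doxycycline induction; loss of signal scored as antagonism. CHO cells with TET-inducible RORγ and RORE-LUC reporter; compounds added 2 h before 1 uM final doxycycline.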

[18] = biological target: Bile acid receptor (Homo sapiens) (UniProt Q96RI1); test: qHTS assay to identify small molecule antagonists of the farnesoid-X-receptor (FXR) signaling pathway (AID 743217; active = well fitted inhibition curve with a large enough effect in the signal ratio in the repeat runs, not every such curve was filed as active; the % refers to the signal ratio; also: potency is read from the fitted curve at half-maximal effect)
Procedure, shortened: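 FRET fluorescence after 2 h room-temperature LiveBLAzer loading gives the readout. Prior step: FXR-bla HEK 293T cells, seeded and incubated 5 h, received test compounds plus 50 uM final CDCA for 16 h at 37 °C.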

[19] = biological target: Vitamin D3 receptor (Homo sapiens) (UniProt P11473); test: qHTS assay to identify small molecule antagonists of the vitamin D receptor (VDR) signaling pathway (AID 743223; active = well fitted inhibition curve with a large enough effect in the signal ratio in the repeat runs, not every such curve was filed as active; the % refers to the signal ratio)
Sequence of Vitamin D3 receptor (Homo sapiens) (P11473 whole entry, looked up): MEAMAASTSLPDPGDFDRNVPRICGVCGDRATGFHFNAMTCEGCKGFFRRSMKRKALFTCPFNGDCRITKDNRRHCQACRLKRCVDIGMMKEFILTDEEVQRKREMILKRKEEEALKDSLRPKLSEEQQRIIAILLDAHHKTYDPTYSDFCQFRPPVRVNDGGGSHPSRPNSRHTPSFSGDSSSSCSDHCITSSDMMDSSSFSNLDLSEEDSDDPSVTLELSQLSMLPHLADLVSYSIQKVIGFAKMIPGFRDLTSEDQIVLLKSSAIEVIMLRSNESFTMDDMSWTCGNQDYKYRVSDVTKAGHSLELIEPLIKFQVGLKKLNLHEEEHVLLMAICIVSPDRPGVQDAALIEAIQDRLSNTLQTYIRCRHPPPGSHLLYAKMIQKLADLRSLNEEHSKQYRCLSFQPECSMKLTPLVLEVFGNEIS
Procedure, shortened: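 Beta-lactamase reporter read-out: FRET substrate fluorescence after 2 h at room temperature, following 16 h exposure of VDR-bla cells to test compound plus 3 nM (final) 1alpha,25-dihydroxyvitamin D3 agonist at 37C.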

[20] = biological target: Peroxisome proliferator-activated receptor delta (Homo sapiens) (UniProt Q03181); test: qHTS assay to identify small molecule agonists of the peroxisome proliferator-activated receptor delta (PPARd) signaling pathway (AID 743212; calls by dose curve)
Procedure, shortened: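 Read-out: beta-lactamase FRET fluorescence after 2 h room-temperature incubation with LiveBLAzer B/G substrate. Cells were HEK293H carrying a UAS-bla reporter for PPARd, treated at 37 C with DMSO-dissolved compounds.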

Measured: Potency

Cn1c(=O)[nH]c2ncn(C)c2c1=O
inactive: [1] | [2] | [3] | [4] | [5] | [6] | [7]

Nc1c(Br)cc([N+](=O)[O-])cc1Br
inactive: [1] | [2] | [3] | [4] | [5] | [6] | [7]

CCNc1nc(NC(C)(C)C)nc(OC)n1
inactive: [1] | [2] | [3] | [4] | [5] | [6] | [7]

Cc1ccc2nc(-c3ccc(N)cc3)sc2c1S(=O)(=O)O
active: [3] 21.5 µM | [11] 0.426 µM
inactive: [8] | [9] | [10] | [1] | [2] | [5] | [6] | [7]

Clc1nc(C(Cl)(Cl)Cl)c(Cl)c(Cl)c1Cl
inactive: [13] | [14] | [15] | [16] | [10] | [2]
active: [12] 34.7 µM | [9] 49 µM | [1] 30.6 µM | [5] 43.6 µM

O=C(c1ccccc1)c1ccc(Cl)cc1
inactive: [1] | [6] | [7]
active: [17] 68.6 µM

CC(C)(C)c1ccc(OC2CCCCC2O)cc1 (centres undefined)
inactive: [17] | [7]

CCCCCc1ccc(O)cc1
inactive: [17] | [6] | [7]

CCCCCCCC/C=C\CCCCCCCC(=O)N(CCO)CCO
inactive: [13] | [14] | [18] | [19] | [10] | [6] | [7]
active: [12] 43.5 µM | [15] 54.7 µM | [9] 43.5 µM | [17] 30.5 µM

CN1CCN(CCCN2c3ccccc3Sc3ccc(Cl)cc32)CC1
active: [12] 26.6 µM | [13] 26.6 µM | [15] 26.6 µM | [8] 23.7 µM | [5] 9.52 µM | [7] 26.6 µM
inactive: [20] | [1] | [6]

CC(C)C(=O)C(C)C
inactive: [1] | [3] | [5] | [6] | [7]

O=S(=O)(c1ccc(OCc2ccccc2)cc1)c1ccccc1O
inactive: [2] | [5]

CC(Cc1ccc(O)c(O)c1)C(C)Cc1ccc(O)c(O)c1 (centres undefined)
active: [17] 6.86 µM
not listed: [1] | [3] | [5] | [6] | [14] | [18] | [19] | [20]
inactive: all other assays above

c1ccc2cc3c4ccccc4c4ccccc4c3cc2c1
not listed: [1] | [3] | [16] | [17] | [18]
inactive: all other assays above

CCC(C)(C)c1ccc(CC(C)CN2C[C@@H](C)O[C@@H](C)C2)cc1 (some centres undefined)
active: [12] 26.6 µM | [5] 12 µM
inactive: [20] | [13] | [14] | [15] | [8] | [19] | [17] | [7]

CC1=C(/C=C/C(C)=C/C=C/C(C)=C\C(=O)O)C(C)(C)CCC1
active: [11] 0.0194 µM
inactive: [13] | [9] | [10] | [17] | [3] | [6] | [7]

Cc1ccc(Cl)c(N)c1Cl
active: [9] 38.9 µM | [5] 49 µM
inactive: [20] | [8] | [10] | [1] | [6]

CCCOC(=O)c1ccc(O)cc1
active: [11] 54.5 µM
inactive: [20] | [17] | [2] | [3] | [7]

CN[C@H]1CC[C@@H](c2ccc(Cl)c(Cl)c2)c2ccc(S(N)(=O)=O)cc21
active: [12] 6.92 µM | [13] 12.3 µM | [14] 34.7 µM | [18] 49 µM | [15] 13.8 µM | [8] 24.5 µM | [9] 17.4 µM | [10] 21.9 µM | [17] 54.5 µM | [5] 27.5 µM
inactive: [2] | [6]

Cc1cc(C)c(O)c(C(C)(C)C)c1
inactive: [17] | [2] | [4] | [7]

c1ccc(C[P+](c2ccccc2)(c2ccccc2)c2ccccc2)cc1
active: [17] 24.3 µM
inactive: [3] | [6]

COc1cccc(-c2ccc(/C=C\CN3CCCCCC3)cc2Cl)c1
active: [12] 48.7 µM | [5] 43.4 µM
inactive: [14] | [18] | [16]

O[Si](c1ccccc1)(c1ccccc1)c1ccccc1
inactive: [2] | [3] | [5] | [6]
active: [17] 24.3 µM
